SMN2 splice up: enhancers of SMN2 splice variant expression. HEK293 SMN2-luciferase splicing reporter, luminescence, 30-36 h. Potency, µM (series often up to 46.1 µM), inactives show top-dose activity change, positive = activation, most hits filed as activators. hit rate 2.8% among 210,000. AID 1458; note: % of control where 0% means no effect; nearly all actives have a fitted effect of over 55% in size
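HEK293 cells carry an SMN2 minigene-luciferase reporter in which exon 7 inclusion puts luciferase in frame. Cells were seeded at 2000 cells/well, attached for 10-12 hours, then exposed to compounds for 30-36 hours at 37C before ONE-Glo luminescence.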
NPC1 promoter act: NPC1 promoter activation | Huh7 NPC1 promoter luciferase reporter, 24 h | hit rate 2.4% among 320,000 | Potency, µM (series often up to 9.22 µM), for the others: at the highest dose activation, hits mostly activators; note: % of control where 0% means no effect; nearly all actives have a fitted effect of over 60% in size
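In 1536-well qHTS, Huh7 cells harboring an NPC1 promoter–luciferase construct received compound for 24 h; activation was quantified by luminescence following luciferase reagent addition.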
Luc counter: blocks Kinase-Glo luciferase, a counter-screen artifact; Q27757; Kinase-Glo luciferase, ATP luminescence, 8 min; Potency, µM (doses to about 38.3 µM), for the others: top-dose activity change, negative = inhibition, usual class: inhibitors; hit rate 0.28% among 200,000; AID 1379; note: % is set by controls: 0 for no effect and ±100 for the full control effect; nearly all actives have a fitted effect of over 60% in size
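Compounds were added to a substrate mix at pH 7.2 (50 mM imidazole, 10 uM ATP, within the enzyme's linear range), followed by Kinase-Glo detection reagent; luminescence was measured after 8 minutes at ambient temperature.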
ELG1 genotoxic: induces genotoxicity in HEK293T cells with luciferase-tagged ELG1; HEK293T ELG1-luciferase reporter, luminescence, 16 h; Potency, µM (doses to about 46 µM), for the others: at the highest dose activity change, positive = activation, actives largely listed as activators; hit rate 1.3% among 330,000; AID 504466; note: % of control where 0% means no effect; nearly all actives have a fitted effect of over 60% in size
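DMSO vehicle served as control against compound-treated ELG1-luciferase HEK293T cells; exposure lasted 16 hr at 37 °C and 5% CO2, followed by ONE-Glo luminescence detection after 30 min.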
FLuc modulator: counter-screen for miR-21 project: firefly luciferase inhibitors or activators; AID 588342; Potency, µM (highest dose often 57.5 µM), for inactives: at the highest dose activity change, negative = inhibition, actives largely listed as inhibitors; P08659; purified FLuc, Km substrates, luminescence inhibition; hit rate 6.9% among 360,000;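 note: plate controls were vehicle for no effect and reference inhibitor for full effect; nearly all actives have a fitted effect of over 55% in size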
Target sequence (P08659 whole entry, looked up): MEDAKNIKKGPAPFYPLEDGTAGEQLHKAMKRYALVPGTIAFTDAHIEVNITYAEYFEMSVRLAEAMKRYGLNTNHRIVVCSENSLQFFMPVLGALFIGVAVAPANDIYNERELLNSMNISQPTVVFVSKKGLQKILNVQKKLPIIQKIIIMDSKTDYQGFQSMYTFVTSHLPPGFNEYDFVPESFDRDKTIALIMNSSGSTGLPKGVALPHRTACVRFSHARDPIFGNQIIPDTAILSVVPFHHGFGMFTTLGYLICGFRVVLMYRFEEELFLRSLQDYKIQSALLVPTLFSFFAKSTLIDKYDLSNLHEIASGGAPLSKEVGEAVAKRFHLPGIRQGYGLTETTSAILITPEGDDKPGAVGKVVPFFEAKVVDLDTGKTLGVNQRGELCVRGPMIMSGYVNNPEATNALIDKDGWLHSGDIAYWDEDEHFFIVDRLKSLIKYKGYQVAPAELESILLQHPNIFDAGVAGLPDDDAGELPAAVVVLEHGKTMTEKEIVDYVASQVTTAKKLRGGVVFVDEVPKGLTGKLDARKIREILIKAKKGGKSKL
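Biochemical qHTS of compounds, final roughly 60 µM downward over six points, against 10 nM purified firefly luciferase using Km concentrations of substrates (10 uM D-luciferin, 10 uM ATP) in Tris acetate pH 7.5 buffer; luminescence output.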
Rab9 prom act: activates the Rab9 promoter; Potency, µM (doses to about 9.22 µM), without a hit: at the highest dose activation, negative = inhibition, hits mostly activators; AID 485297; Huh7 Rab9 promoter-luciferase reporter, luminescence, 24 h; hit rate 2.8% among 320,000; note: % of control where 0% means no effect; nearly all actives have a fitted effect of over 60% in size
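Measured in stably transfected Huh7 cells bearing a Rab9 promoter–luciferase construct: 24 h compound treatment at 37 °C, followed by luminescence detection.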
* hit, by the source's call. Rows were chosen to be rich in hits. Some 7.3% of all compounds tested hit in one or more screens of this group. Calls come from the whole dose curve; as a rule, active = well fitted curve in the direction sought with a large enough effect; inconclusive = small, poorly fitted or top-dose-only effect, or another doubt; inactive = no such curve, though single readings can be large; an effect the other way counts as inactive or inconclusive. Potency is the fitted concentration of half-maximal effect.

How did COc1ccc(-c2ccc(=O)n(CC(=O)Nc3ccc(C(=O)NC4CC4)cc3)n2)cc1OC do in these assays?
SMN2 splice up: inconclusive; NPC1 promoter act: 1%; Luc counter: 5%; ELG1 genotoxic: 0%; FLuc modulator: inconclusive; Rab9 prom act: -3%

Results for CC/C(=N\Nc1nncc2ccccc12)c1ccc(F)cc1 ?
NPC1 promoter act: inconclusive; ELG1 genotoxic: 16µM*; FLuc modulator: 12µM*; Rab9 prom act: inconclusive

How did Cc1ccc(OCCCCn2cnc3ccccc32)c(C)c1 do in these assays?
SMN2 splice up: -76%; NPC1 promoter act: 2%; Luc counter: -2%; ELG1 genotoxic: 4%; FLuc modulator: 11µM*; Rab9 prom act: -1%

What do the screens show for `CCc1ccc(-c2cc(-c3n[nH]c(=S)n3CC)c3ccccc3n2)cc1`?
SMN2 splice up: inconclusive; NPC1 promoter act: 13%; Luc counter: -8%; ELG1 genotoxic: 11%; FLuc modulator: 1.2µM*; Rab9 prom act: 24%

Results for O=C(Cn1c2[n+](c3ccc(C(F)(F)F)cc31)CCCCC2)c1ccc2c(c1)OCCO2 ?
SMN2 splice up: -5%; NPC1 promoter act: -2%; Luc counter: 0%; ELG1 genotoxic: -7%; FLuc modulator: 1%; Rab9 prom act: -4%

What do the screens show for `COc1cccc(NC(=O)C2C3C=CC4(O3)C2C(=O)N(CCN2CCCCC2)C4C(=O)NC2CCCCC2C)c1` (stereo not drawn)?
NPC1 promoter act: 10%; ELG1 genotoxic: 0%; FLuc modulator: 2%; Rab9 prom act: -3%

What do the screens show for `Cc1cc(/C=C2\SC(=S)NC2=O)cc(C)c1O`?
NPC1 promoter act: 2%; ELG1 genotoxic: 16%; FLuc modulator: 8.5µM*; Rab9 prom act: -2%

What do the screens show for `CCN1CCN(c2ccc(NC(=O)c3ccco3)cc2)CC1`?
NPC1 promoter act: inconclusive; ELG1 genotoxic: inconclusive; FLuc modulator: 27µM*; Rab9 prom act: inconclusive

What do the screens show for `CC1(C)Cc2nc3sc4c(SCC(=O)NCc5ccccc5)ncnc4c3cc2CO1`?
SMN2 splice up: inconclusive; NPC1 promoter act: 26%; Luc counter: -4%; ELG1 genotoxic: 4.1µM*; FLuc modulator: 2.7µM*; Rab9 prom act: 23%

How did NC(=O)COC(=O)[C@H](Cc1c[nH]c2ccccc12)NC(=O)c1ccc(F)cc1 do in these assays?
NPC1 promoter act: -4%; ELG1 genotoxic: -2%; FLuc modulator: 24µM*; Rab9 prom act: 3%

How did Cc1nn(CCCC(=O)NCc2cccc(F)c2)c(=O)c2nn(-c3ccccc3)c(C)c12 do in these assays?
FLuc modulator: -11%

Results for O=C(Nc1ccc(N2CCCCC2)cc1)c1ccc(F)cc1F ?
NPC1 promoter act: 0.32µM*; ELG1 genotoxic: inconclusive; FLuc modulator: 1.3µM*; Rab9 prom act: 0.35µM*

What do the screens show for `Cc1ccc(OCC(=O)Nc2ccc3c(c2)OCCO3)cc1C`?
SMN2 splice up: -17%; NPC1 promoter act: 6%; Luc counter: -2%; ELG1 genotoxic: inconclusive; FLuc modulator: 17µM*; Rab9 prom act: 14%

Results for O=C(O)Cc1sc(Nc2ccc(C(=O)O)cc2)nc1-c1ccccc1 ?
SMN2 splice up: 13%; FLuc modulator: inconclusive

How did CC(/C=C1\SC(=Nc2cccnc2)NC1=O)=C\c1ccccc1 do in these assays?
NPC1 promoter act: -26%; ELG1 genotoxic: -7%; FLuc modulator: inconclusive; Rab9 prom act: -15%

Results for CC(C)Oc1ccc(C(=O)N(Cc2ccco2)Cc2cccs2)cc1 ?
SMN2 splice up: -1%; FLuc modulator: -18%

What do the screens show for `CCCC(=O)Nc1ccc(N2CCCCC2)cc1`?
SMN2 splice up: inconclusive; NPC1 promoter act: inconclusive; Luc counter: -1%; ELG1 genotoxic: inconclusive; FLuc modulator: inconclusive; Rab9 prom act: inconclusive

How did Cc1ccc(Nc2nc(-c3ccccc3)c(CC(=O)O)s2)cc1 do in these assays?
SMN2 splice up: 2%; NPC1 promoter act: 2%; Luc counter: 3%; ELG1 genotoxic: inconclusive; FLuc modulator: 13µM*; Rab9 prom act: 13%

Results for Cc1ccccc1NC(=O)CC(=O)c1ccccc1 ?
NPC1 promoter act: 28%; ELG1 genotoxic: 11%; FLuc modulator: inconclusive; Rab9 prom act: inconclusive

How did COc1ccc(/C=N/Nc2ncnc3sc(C)c(C)c23)cc1 do in these assays?
SMN2 splice up: 6%; NPC1 promoter act: 2%; Luc counter: -1%; ELG1 genotoxic: 5%; FLuc modulator: 19µM*; Rab9 prom act: -4%

Results for CCOC(=O)c1sc(NC(C)=O)nc1C ?
SMN2 splice up: 9%; NPC1 promoter act: 0%; Luc counter: -2%; ELG1 genotoxic: 3%; FLuc modulator: 2%; Rab9 prom act: -9%

Results for Cc1ccnc2nc(C(=O)Nc3nccs3)nn12 ?
SMN2 splice up: inconclusive; NPC1 promoter act: 21%; Luc counter: -9%; ELG1 genotoxic: inconclusive; FLuc modulator: -19%; Rab9 prom act: 22%

Results for COc1ccc(CC2(CO)CCN(C(C)COc3ccccc3)CC2)cc1 (stereo not drawn) ?
NPC1 promoter act: -4%; Luc counter: 1%; ELG1 genotoxic: -3%; FLuc modulator: 1%; Rab9 prom act: 5%

Results for COc1ncc2nc(-c3cc(F)cc(F)c3)c(=O)n(C3CC3)c2n1 ?
SMN2 splice up: 0%; Luc counter: -3%

Results for Cc1ccc2nc(-c3ccc(NS(=O)(=O)c4c(C)n(C)c(=O)n(C)c4=O)cc3)sc2c1 ?
NPC1 promoter act: 3.2µM*; ELG1 genotoxic: 15%; FLuc modulator: 1.9µM*; Rab9 prom act: 2.8µM*

What do the screens show for `C=CCN(c1ccc(C(=O)N2CCCC2)cc1)S(C)(=O)=O`?
SMN2 splice up: -22%; NPC1 promoter act: 0%; Luc counter: 0%; ELG1 genotoxic: 1%; FLuc modulator: 1%; Rab9 prom act: -3%

What do the screens show for `CC1CCc2nc3ccccc3c(C(=O)OCC(=O)NC3CCS(=O)(=O)C3)c2C1` (stereo not drawn)?
SMN2 splice up: -4%; NPC1 promoter act: -1%; Luc counter: -1%; ELG1 genotoxic: -5%; FLuc modulator: 1%; Rab9 prom act: -9%

How did COc1ccc(-n2cc(CNCCN3CCOC3=O)c(-c3ccccc3Cl)n2)cc1 do in these assays?
NPC1 promoter act: -3%; ELG1 genotoxic: 0%; FLuc modulator: 17µM*; Rab9 prom act: 1%

How did Cc1cc(C)cc(NC(=O)COC(=O)CCCNC(=O)c2ccc(Cl)cc2)c1 do in these assays?
SMN2 splice up: 16%; NPC1 promoter act: 0%; Luc counter: -1%; ELG1 genotoxic: -1%; FLuc modulator: 12µM*; Rab9 prom act: -5%

How did O=C(Cc1sc(Nc2ccccc2)nc1-c1ccccc1)NCc1ccccn1 do in these assays?
SMN2 splice up: 13µM*; NPC1 promoter act: inconclusive; Luc counter: 5%; ELG1 genotoxic: inconclusive; FLuc modulator: 19µM*; Rab9 prom act: inconclusive

What do the screens show for `O=C(N/N=C\c1ccncc1)c1ccc(Cl)s1`?
NPC1 promoter act: 14%; ELG1 genotoxic: 15%; FLuc modulator: 17µM*; Rab9 prom act: 4%

From PubChem BioAssay
